Each structure is given as a SMILES string. Out of some 290,000 compounds screened, about 2,600 (0.9%) were called active. The sample holds actives, similar compounds and a random draw of the others, so the mix is not that of the screen. Unmarked numbers belong to inactive results.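 How the source made its calls: active means inhibition above the mean of all tested compounds plus 3 SD, cutoff set per screening run (cut at about 7.5% in these data); inactive means the rest.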

The test has as its system VIM-2 metallo-beta-lactamase (Pseudomonas aeruginosa). The experiment in a line: VIM-2 metallo-beta-lactamase inhibitors, primary screen, biochemical, epi-absorbance readout, Pseudomonas aeruginosa enzyme (AID 1527).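 Further: red hydrolysis product quenches plate fluorescence so inhibitors raise well fluorescence; 0% = enzyme with DMSO and 100% = DMSO without enzyme.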 The following applies: purified VIM-2, nitrocefin hydrolysis, epi-absorbance fluorescence; at 5.6 µM; hits give high values.
Regarding `CNC(=O)O/N=C(\N)Cc1csc2ccc(Cl)cc12`, the inhibition (as a rule, the drop in the measured response relative to a control, in per cent) is -0.28%.

For `COCCNC(=O)CN1C2CCC1CC(O)(c1cccnc1)C2` (stereo not given), the inhibition is -2.88%. Next, `COc1cc2nc(N3CCN(C(=O)[C@@H]4CCCO4)CC3)nc(N)c2cc1OC`: -2.29%; `Fc1ccc(N2CCN(Cc3ccc4c(c3)OCO4)CC2)cc1`: -2.76%; `Cc1cc2ccccn2c1C(C[N+](=O)[O-])c1c(F)cccc1Cl` (stereo not given): 0.92%. Next, `Cc1cc(OCc2cc(C(=O)O)oc2C)c2c3c(c(=O)oc2c1)CCCC3`: 56.6% (active). Next, `COC(=O)COc1cc(C)cc2oc(=O)c3c(c12)CCCC3`: 8.38% (active); `O=C(Cc1ccccc1[N+](=O)[O-])N1CCN(Cc2ccc3c(c2)OCO3)CC1`: 1.82%; `O=C(N/N=C/c1c(O)n(C2CC2)c(=S)[nH]c1=O)c1ccccc1Cl`: -1.56%. Consider `Cc1cc(=O)oc2c(C)c(OCC(=O)N3CCN(Cc4ccc5c(c4)OCO5)CC3)ccc12`, for which the inhibition is 41.5% (active). Turning to `CN(C)CC1CCCCC1OC(=O)c1ccc(Cl)c(Cl)c1` (stereo not given), the inhibition is 0.42%. Next, `CCN1CCN(C(=O)Cc2coc3cc(C)cc(C)c23)CC1`: -5.4%.

As to `COc1ccc(-n2c(-c3ccccc3)nc3ccccc3c2=O)cc1`, the inhibition is -3.17%. Take `CCOC(=O)C1(CCc2ccccc2)CCN(Cc2ccco2)CC1`: the inhibition was -1.92%. As to `CC(=O)c1c(C)n(C(C)C)c2ccc(O)cc12`, the inhibition is -2.19%.

The record behind these values is PubChem BioAssay AID1527 (The Scripps Research Institute Molecular Screening Center, 2009).
